The text below walks through data of PubChem BioAssay (Tox21).

Experiment [1] can be described thus: qHTS assay to identify small molecule agonists of the estrogen receptor alpha (ER-alpha) signaling pathway in the presence of an antagonist - cell viability counter screen (AID 1259386).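 Note: cells exposed to compounds for 22 h at 37 °C before the viability read; nearly all actives have a fitted effect of over 30% in size.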 Note: potency is the fitted concentration of half-maximal effect. An outline of the steps: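 ICI-182,780 at 10.0nM final accompanies the compound titration (15 concentrations, 22hr, 37C) on VM7Luc4E2 cells. The CellTiter-Fluor fluorescence readout runs in the same wells as the luciferase assay.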
In general terms: In qHTS, concentration-response curves come from the screen itself.

For experiment [2], the target named is Progesterone receptor (Homo sapiens) (UniProt P06401). Nature of the experiment: qHTS assay to identify small molecule agonists of the progesterone receptor (PR) signaling pathway (AID 1346784; calls by dose curve; note: nearly all actives have a fitted effect of over 30% in size). Summed up:
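Beta-lactamase reporter read-out: after 16 hr compound treatment at 37C and a further 2 hr at room temperature with LiveBLAzer B/G FRET substrate, fluorescence was measured in PR-UAS-bla HEK 293T cells grown in 2% charcoal-stripped serum.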

The nature of experiment [3]: qHTS assay to identify small molecule antagonists of the progesterone receptor (PR) signaling pathway - cell viability counter screen (AID 1346798). Note: nearly all actives have a fitted effect of over 50% in size. Note: potency is the fitted concentration of half-maximal effect. Summed up:
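HEK293T PR-UAS-bla, 2% charcoal-stripped FBS; 4 hr pre-plate; cpd + R5020, 16 h 37C; LiveBLAzer read first; then CellTiter-Glo 30 min RT, luminescence.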

The nature of experiment [4]: qHTS assay to identify small molecule agonists of the progesterone receptor (PR) signaling pathway - cell viability counter screen (AID 1346799; calls by dose curve; note: nearly all actives have a fitted effect of over 45% in size). Summed up:
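Luminescence from CellTiter-Glo, added after the beta-lactamase FRET read in the same wells, gave cytotoxicity in PR-UAS-bla HEK293T cells treated with compounds for 16 hr at 37C.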

The nature of experiment [5]: qHTS assay to identify small molecule antagonists of the TGF-beta/Smad signaling pathway - cell viability counter screen (AID 1346824). Note: nearly all actives have a fitted effect of over 50% in size. An outline of the steps: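 SBE-bla HEK 293T cells, incubated overnight, then compound plus 0.25 ng/mL TGF-beta1 (stock added) for 5 hr at 37 C. Viability was read in the same wells by CellTiter-Glo luminescence after 30 min at room temperature.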

A short description of experiment [6]: qHTS assay to identify small molecule agonists of the TGF-beta/Smad signaling pathway - cell viability counter screen (AID 1346829). Note: top concentration of the series differs between compounds; nearly all actives have a fitted effect of over 45% in size. Summed up: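 Here the cytotoxicity of library compounds is measured in SBE-bla HEK 293T cells treated for 5 hr, using CellTiter-Glo added to wells already read for the beta-lactamase reporter.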
The nature of experiment [7]: qHTS assay to identify small molecule agonists of the TGF-beta/Smad signaling pathway (AID 1346859; active = well fitted activation curve with a large enough effect in the signal ratio in the repeat runs, not every such curve was filed as active; the % refers to the signal ratio; note: series mostly up to about 77 µM). Summed up: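 SBE-bla HEK 293T, 4,000 cells/well, plated o/n; cpd in DMSO, 5 hr, 37 C/5% CO2; B/G FRET substrate 2 hr RT; ex 405, em 460/530 nm.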
The target in experiment [8] is Thyrotropin-releasing hormone receptor (Homo sapiens) (UniProt P34981). Nature of the experiment: qHTS assay to identify small molecule antagonists of the thyrotropin-releasing hormone receptor (TRHR) signaling pathway (AID 1346877; active = well fitted inhibition curve with a large enough effect in the repeat runs, not every such curve was filed as active; note: series mostly up to about 51 µM). Summed up: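 Screening used HEK293 cells engineered with TRHR, with a brief 5 min room-temperature compound exposure preceding addition of TRH to 1 nM. The read-out was kinetic calcium-dye fluorescence, concentration-response from 15 doses in triplicate.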
Chain of Thyrotropin-releasing hormone receptor (Homo sapiens) (P34981 whole entry, looked up): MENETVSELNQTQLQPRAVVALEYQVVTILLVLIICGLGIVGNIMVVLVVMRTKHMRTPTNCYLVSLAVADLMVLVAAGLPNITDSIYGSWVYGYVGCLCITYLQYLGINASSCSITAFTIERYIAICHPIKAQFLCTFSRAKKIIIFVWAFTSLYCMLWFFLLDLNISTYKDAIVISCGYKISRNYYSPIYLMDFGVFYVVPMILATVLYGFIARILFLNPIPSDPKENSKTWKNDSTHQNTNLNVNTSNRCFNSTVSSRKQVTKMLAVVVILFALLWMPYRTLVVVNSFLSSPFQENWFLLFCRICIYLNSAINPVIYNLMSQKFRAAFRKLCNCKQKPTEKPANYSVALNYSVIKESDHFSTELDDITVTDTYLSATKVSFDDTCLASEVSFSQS

Experiment [9] shares this target. Nature of the experiment: qHTS assay to identify small molecule agonists of the thyrotropin-releasing hormone receptor (TRHR) signaling pathway (AID 1346891; calls by dose curve; note: series mostly up to about 58 µM). An outline of the steps:
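Intracellular calcium rise, read as fluorescence every second for 3 min, served as the agonist signal in dye-loaded HEK293 cells expressing TRHR; each compound ran at 15 concentrations in triplicate.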

Experiment [10] in a line: Human pregnane X receptor (PXR) small molecule agonists, qHTS cell viability counter screen (AID 1346977). Note: nearly all actives have a fitted effect of over 50% in size. Note: potency is the fitted concentration of half-maximal effect. Summed up: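 PXR-Luc HepG2, 2,000 cells/well, 5% charcoal-stripped FBS; 5hr settle; cpd 24hr, 37C/5% CO2; CellTiter-Fluor at 23hr, read 1hr later (fluorescence).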
Experiment [11] can be described thus: Caspase-3/7 induction in HepG2 cells by small molecules, qHTS assay (AID 1346978). Note: nearly all actives have a fitted effect of over 15% in size. Summed up:
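Wild-type HepG2 cells, 2,000/well, settled 5 hr at 37 C and 5% CO2, then compound-treated for 17 hr; caspase-3/7 activity read by luminescent Caspase-Glo 3/7 after 30 min at room temperature.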

The nature of experiment [12]: Caspase-3/7 induction in CHO-K1 cells by small molecules, qHTS cell viability counter screen (AID 1346979). Note: nearly all actives have a fitted effect of over 35% in size. Note: potency is the fitted concentration of half-maximal effect. Summed up: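 Cells (CHO-K1, wild type) are plated at 1,500 per well and incubated 5hr. Test compounds in DMSO are then pinned in, followed by 16hr at 37C and 5% CO2. Viability is read by CellTiter-Fluor fluorescence after 1hr.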
Experiment [13] is described as follows: Caspase-3/7 induction in CHO-K1 cells by small molecules, qHTS assay (AID 1346980). Note: nearly all actives have a fitted effect of over 15% in size. Summed up: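 Wild-type CHO-K1 cells exposed to compounds for 17hr at 37 C, 5% CO2. Caspase-3/7 activity then measured by Caspase-Glo 3/7 luminescence after 30min at room temperature.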
Experiment [14] can be described thus: Caspase-3/7 induction in HepG2 cells by small molecules, qHTS cell viability counter screen (AID 1346981). Note: nearly all actives have a fitted effect of over 30% in size. Note: potency is the fitted concentration of half-maximal effect. An outline of the steps:
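Multiplexed with the caspase-3/7 assay: HepG2 cells, 16 hr compound treatment, CellTiter-Fluor viability detection by fluorescence.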

Experiment [15] concerns the target Nuclear receptor subfamily 1 group I member 2 (Homo sapiens) (UniProt O75469). Nature of the experiment: Human pregnane X receptor (PXR) small molecule agonists, qHTS assay (AID 1346982). Note: nearly all actives have a fitted effect of over 35% in size. Note: potency is the fitted concentration of half-maximal effect. An outline of the steps: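 We seeded PXR-Luc HepG2 cells in assay medium containing 5% charcoal-stripped FBS, added compounds 5 hr later, incubated 24 hr, and read luminescence with ONE-Glo reagent.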

Experiment [16] has as its target Acetylcholinesterase (Homo sapiens) (UniProt P22303). Nature of the experiment: Acetylcholinesterase (AChE) small molecule antagonists: colormetric cell-based qHTS assay (AID 1347395; calls by dose curve; note: nearly all actives have a fitted effect of over 30% in size). An outline of the steps: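 Colorimetric read-out: DTNB detects thiocholine released when cellular AChE in SH-SY5Y cells hydrolyses acetylthiocholine. Cells attached overnight, received compound for 30 min at 37 C, then substrate mix for 90 min at 37 C.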

Experiment [17] concerns the target Progesterone receptor (Homo sapiens) (UniProt P06401). Briefly: qHTS assay to identify small molecule antagonists of the progesterone receptor (PR) signaling pathway (AID 1346795; active = well fitted inhibition curve with a large enough effect in the signal ratio in the repeat runs, not every such curve was filed as active; the % refers to the signal ratio). Summed up: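 Read-out is fluorescence from the LiveBLAzer B/G FRET substrate, cleaved by a UAS-controlled beta-lactamase in PR-UAS-bla HEK293T cells after 16 hr exposure to compound plus 1 nM promegestone (final), followed by 2 hr at room temperature.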

Experiment [18] concerns the target Nuclear receptor subfamily 1 group I member 2 (Rattus norvegicus) (UniProt Q9R1A7). Briefly: Rat pregnane X receptor (rPXR) activation by small molecules, qHTS assay (AID 1346983). Note: nearly all actives have a fitted effect of over 20% in size. The following applies: rPXR luciferase reporter cells, One-Glo luminescence, 24 h; active compounds read high. Summed up: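 Cell-based rPXR activation assay: rPXR cells, 2,000 per well, rested 5hr at 37 C, then exposed to compounds in DMSO for 24 hr at 37 C. Luciferase activity read by One-Glo luminescence after 30 min at room temperature.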

Experiment [19] deals with Nuclear receptor subfamily 1 group I member 2 (Homo sapiens) (UniProt O75469). Nature of the experiment: CYP3A4 induction through human pregnane X receptor (PXR) by small molecules, qHTS assay (AID 1346984). Note: nearly all actives have a fitted effect of over 40% in size. An outline of the steps:
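qHTS, concentration-response format: HepG2 DPX-2 line, PXR/CYP3A4-luc. Exposure 24 h, 37C. Substrate Luciferin-IPA 3uM final, 3 h. Detection One-Glo, 30 min RT.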

The target is the same in experiment [20]. Nature of the experiment: Human pregnane X receptor (PXR) activation by small molecules, qHTS assay (AID 1346985). Note: nearly all actives have a fitted effect of over 40% in size. An outline of the steps:
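DPX-2 cells (HepG2 co-transfected with a PXR response element and a CYP3A4-promoter luciferase construct) were seeded at 2,000 per well, rested 5 hr at 37C, then exposed to DMSO-dissolved compounds for 24 hr. Activation was read as luciferase luminescence.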

Values joined by “and” are separate entries in the source; they are usually repeats but may differ in a detail not shown here. Identical values can stand only once. A number with no mark means an inactive call. Results filed as inconclusive are left out. Active and inactive are the calls of the source. Unless noted, calls come from the whole dose curve; as a rule, active = well fitted curve in the direction sought with a large enough effect in the repeat runs; inconclusive = weak or mixed curves; inactive = no such curve, though single readings can be large; an effect the other way counts as inactive or inconclusive.
% is set by controls: 0 for no effect and ±100 for the full control effect.

Chain of Nuclear receptor subfamily 1 group I member 2 (Homo sapiens) (O75469 whole entry, looked up): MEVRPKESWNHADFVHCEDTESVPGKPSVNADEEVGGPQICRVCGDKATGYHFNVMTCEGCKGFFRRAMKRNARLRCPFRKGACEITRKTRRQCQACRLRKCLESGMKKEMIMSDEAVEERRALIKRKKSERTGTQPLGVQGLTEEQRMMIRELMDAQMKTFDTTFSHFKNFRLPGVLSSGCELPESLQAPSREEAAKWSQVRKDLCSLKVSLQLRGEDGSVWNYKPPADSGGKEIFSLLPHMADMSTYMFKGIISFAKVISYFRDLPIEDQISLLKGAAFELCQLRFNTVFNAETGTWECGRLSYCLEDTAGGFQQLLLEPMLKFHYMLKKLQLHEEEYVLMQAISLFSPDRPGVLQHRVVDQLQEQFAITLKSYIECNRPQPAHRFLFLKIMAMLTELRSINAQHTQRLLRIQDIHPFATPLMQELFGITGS
Chain of Progesterone receptor (Homo sapiens) (P06401 whole entry, looked up): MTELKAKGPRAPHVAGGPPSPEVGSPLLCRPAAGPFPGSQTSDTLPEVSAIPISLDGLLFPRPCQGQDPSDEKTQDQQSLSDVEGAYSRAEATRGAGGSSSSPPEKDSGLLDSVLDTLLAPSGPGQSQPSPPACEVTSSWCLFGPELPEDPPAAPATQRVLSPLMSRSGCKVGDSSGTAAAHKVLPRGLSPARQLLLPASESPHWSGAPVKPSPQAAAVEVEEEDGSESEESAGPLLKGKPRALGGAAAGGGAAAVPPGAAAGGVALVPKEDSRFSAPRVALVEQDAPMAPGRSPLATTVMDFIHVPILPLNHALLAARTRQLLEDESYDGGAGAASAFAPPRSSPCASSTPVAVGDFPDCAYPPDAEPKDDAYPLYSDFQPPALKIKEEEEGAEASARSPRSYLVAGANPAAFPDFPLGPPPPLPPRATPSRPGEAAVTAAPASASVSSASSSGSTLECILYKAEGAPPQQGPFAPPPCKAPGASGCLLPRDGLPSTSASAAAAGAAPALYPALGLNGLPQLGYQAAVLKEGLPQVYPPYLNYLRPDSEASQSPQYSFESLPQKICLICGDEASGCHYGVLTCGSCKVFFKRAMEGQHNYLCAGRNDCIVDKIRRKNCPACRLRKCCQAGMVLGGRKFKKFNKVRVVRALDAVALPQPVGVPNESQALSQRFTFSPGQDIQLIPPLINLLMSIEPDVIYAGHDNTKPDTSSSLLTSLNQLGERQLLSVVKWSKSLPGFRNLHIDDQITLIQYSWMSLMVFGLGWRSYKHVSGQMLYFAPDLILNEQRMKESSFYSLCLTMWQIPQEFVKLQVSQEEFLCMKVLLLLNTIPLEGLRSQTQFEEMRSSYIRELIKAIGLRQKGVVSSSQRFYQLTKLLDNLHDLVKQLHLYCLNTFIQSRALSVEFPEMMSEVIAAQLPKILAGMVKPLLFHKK
Chain of Acetylcholinesterase (Homo sapiens) (P22303 whole entry, looked up): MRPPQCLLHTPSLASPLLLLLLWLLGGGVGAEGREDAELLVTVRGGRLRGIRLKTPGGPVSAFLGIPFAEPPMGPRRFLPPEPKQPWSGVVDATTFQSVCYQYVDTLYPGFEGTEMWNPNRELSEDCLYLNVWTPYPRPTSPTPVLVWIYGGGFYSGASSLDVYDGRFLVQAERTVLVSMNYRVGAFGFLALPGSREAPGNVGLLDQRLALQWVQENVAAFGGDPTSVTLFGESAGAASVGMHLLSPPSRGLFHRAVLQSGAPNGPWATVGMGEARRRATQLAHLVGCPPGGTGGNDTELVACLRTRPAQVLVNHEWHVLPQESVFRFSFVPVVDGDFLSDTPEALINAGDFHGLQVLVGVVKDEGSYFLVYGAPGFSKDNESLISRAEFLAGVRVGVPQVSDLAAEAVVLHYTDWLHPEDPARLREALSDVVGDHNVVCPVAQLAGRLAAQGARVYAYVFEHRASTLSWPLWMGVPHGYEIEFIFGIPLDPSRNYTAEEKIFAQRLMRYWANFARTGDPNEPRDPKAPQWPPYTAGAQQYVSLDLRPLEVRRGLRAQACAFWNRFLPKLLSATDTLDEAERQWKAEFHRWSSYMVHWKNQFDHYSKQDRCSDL
Chain of Nuclear receptor subfamily 1 group I member 2 (Rattus norvegicus) (Q9R1A7 whole entry, looked up): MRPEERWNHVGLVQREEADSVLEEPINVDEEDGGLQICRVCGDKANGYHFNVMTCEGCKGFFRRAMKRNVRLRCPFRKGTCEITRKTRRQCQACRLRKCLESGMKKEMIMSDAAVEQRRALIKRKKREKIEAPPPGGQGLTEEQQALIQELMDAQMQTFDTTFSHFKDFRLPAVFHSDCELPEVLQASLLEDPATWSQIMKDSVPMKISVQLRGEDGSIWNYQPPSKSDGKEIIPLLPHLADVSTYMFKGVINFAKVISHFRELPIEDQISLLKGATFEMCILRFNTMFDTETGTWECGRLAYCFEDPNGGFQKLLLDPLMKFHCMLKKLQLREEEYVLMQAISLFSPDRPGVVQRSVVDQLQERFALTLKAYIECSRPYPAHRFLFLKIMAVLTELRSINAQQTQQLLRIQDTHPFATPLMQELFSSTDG

`Nc1cccc2ccccc12`: the Potency entry in experiment [1], in experiment [2], in experiment [3], in [4], in experiment [5] and in [6] was “inactive” each time. For the same molecule, the Potency result in [8], in experiment [10], in experiment [11], in experiment [12], in experiment [13] and in experiment [14] was “inactive” throughout. The Potency entry in experiment [16] was “inactive”. Further, the call in experiment [7] and in experiment [9] was inactive. In addition, in experiment [15], the Potency was 48.9 µM (active) and 61.1 µM (active).

On to `O=C=NC1CCCCC1`, for which the Potency entry in [1], in [2], in experiment [17], in [4], in experiment [5] and in [6] was “inactive” in each case. In addition, the Potency result in experiment [8], in experiment [10], in [11], in experiment [12], in experiment [13] and in experiment [14] was “inactive” in each case. The Potency entry in experiment [16] is “inactive”. For the same molecule, the molecule was called inactive in [7] and in experiment [9]. Further, the Potency in experiment [15] was 9.71 µM (active).

Turning to `O=C(NC(=O)c1cc(F)c(F)cc1Cl)Nc1cc(F)ccc1N1CCC(C(=O)O)CC1`, the Potency result in experiment [1], in experiment [2], in [17], in experiment [5], in experiment [6] and in experiment [8] was “inactive” each time. Besides, the Potency entry in experiment [10], in [11], in experiment [12], in experiment [13], in experiment [14] and in experiment [15] was “inactive” throughout. In experiment [16], the Potency result is “inactive”. The result in experiment [9] was inactive.

For `O=C(O)C(F)(F)C(F)(F)C(F)(F)C(F)(F)C(F)(F)C(F)(F)C(F)(F)C(F)(F)F`, the Potency entry in [1], in [2], in experiment [3], in [5], in experiment [6] and in experiment [8] was “inactive” each time. Moreover, the Potency result in experiment [10], in experiment [11], in experiment [12], in experiment [13], in [14] and in experiment [16] was “inactive” in each case. Also, the outcome in [7] and in [9] was inactive. The Potency in experiment [15] was 21.7 µM (active).

With `CN(C)c1ccc(N=O)cc1`, the Potency in experiment [1] is 68.8 µM (active) and 61.1 µM (active); in [3], 38.7 µM (active) and 48.6 µM (active); in [10], 44.7 µM (active) and 27.3 µM (active); in [12] it was 7.72 µM (active) and 8.63 µM (active); in experiment [14], 54.6 µM (active) and 61.1 µM (active); in [15] it was 21.8 µM (active) and 9.69 µM (active). Also, the Potency entry in experiment [4], in experiment [5], in experiment [6], in [8], in experiment [11] and in experiment [13] was “inactive” in each case. Further, in experiment [16], the Potency result was “inactive”. For the same molecule, the molecule was classed as inactive in [7] and in experiment [9].

As for `NCCc1cc(O)c(O)cc1O`, the Potency result in experiment [2], in [17], in [3], in [4], in experiment [5] and in experiment [6] was “inactive” each time. In addition, the Potency result in experiment [8], in [10], in experiment [11], in [13], in experiment [14] and in [15] was “inactive” each time. Further, the Potency entry in experiment [20] and in experiment [16] was “inactive” each time. The result in [9] and in experiment [19] was inactive. In addition, the max activation in experiment [18] is -4.9%.

Turning to `CCc1ccccc1N`, the Potency entry in [1], in [2], in experiment [4], in [5], in experiment [6] and in experiment [10] was “inactive” throughout. Besides, the Potency entry in experiment [11], in experiment [12], in experiment [13], in experiment [14], in [15] and in experiment [16] was “inactive” throughout.

Regarding `O=[N+]([O-])O[C@H]1CO[C@H]2[C@@H]1OC[C@H]2O[N+](=O)[O-]`, the Potency entry in experiment [1], in [2], in [4], in experiment [5], in [6] and in experiment [8] was “inactive” in each case. Moreover, the Potency result in experiment [10], in experiment [11], in experiment [12], in experiment [13], in [14] and in experiment [15] was “inactive” each time. The Potency result in experiment [20] and in experiment [16] was “inactive” in each case. Besides, the outcome in experiment [9] and in experiment [19] was inactive. Besides, in [18], the max activation is -0.141%.
